Reference: PubChem BioAssay (Tox21)
Inconclusive results are not listed. The source made the active and inactive calls. Unless noted, calls follow the shape of the dose curve; as a rule, active = well fitted curve in the direction sought with a large enough effect in the repeat runs; inconclusive = weak or mixed curves; inactive = no such curve, though single readings can be large; an effect the other way counts as inactive or inconclusive.

What was measured:
[1] = qHTS assay to identify small molecule antagonists of the vitamin D receptor (VDR) signaling pathway - cell viability counter screen (AID 743225); settings: VDR-bla HEK293T viability, CellTiter-Glo luminescence, 16 h; series mostly up to 61 µM; also: nearly all actives have a fitted effect of over 50% in size
Summary of the method: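 Parallel cytotoxicity test: VDR-UAS-bla HEK 293T, 3 nM (final) 1-alpha,25-dihydroxyvitamin D3 with test compound, 16 h, 37C. Endpoint is CellTiter-Glo luminescence in the same wells.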

[2] = qHTS assay to identify small molecule agonists of the NFkB signaling pathway (AID 1159509; active = well fitted curve in the direction sought with a large enough effect in the signal ratio in the repeat runs, not every such curve was filed as active; the % refers to the signal ratio); settings: NFkB-bla ME-180 cells, beta-lactamase FRET ratio, 5 h; series mostly up to 61 µM
Summary of the method: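 Readout: FRET fluorescence, 405 nm excitation, 460/530 nm emission; beta-lactamase expression disrupts FRET. Cells: ME-180 stably carrying NF-kB-driven bla reporter. Compound exposure 5 hr, 37 C, 5% CO2.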

[3] = qHTS assay to identify small molecule agonists of the NFkB signaling pathway - cell viability counter screen (AID 1159515; calls by dose curve; also: nearly all actives have a fitted effect of over 55% in size); settings: NFkB-bla ME-180 viability, CellTiter-Glo luminescence, 5 h; series mostly up to 61 µM
Summary of the method: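 Parallel cytotoxicity counter screen in ME-180 cells carrying an NFkB-response-element beta-lactamase reporter, 2,000 cells/well. Compound exposure lasted 5 hr at 37 C, 5% CO2. Cell viability was quantified by CellTiter-Glo luminescence.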

[4] = qHTS assay to identify small molecule agonists of the endoplasmic reticulum stress response signaling pathway (AID 1159516; active = well fitted activation curve with a large enough effect in the signal ratio in the repeat runs, not every such curve was filed as active; the % refers to the signal ratio; also: potency is read from the fitted curve at half-maximal effect); settings: ESRE-bla HeLa, ER stress beta-lactamase reporter, 5 h; series mostly up to 61 µM
Summary of the method: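 Using a HeLa line with an ESRE-driven beta-lactamase gene, agonist activity was measured by FRET substrate fluorescence (460 and 530 nm emission) after cells were treated with compounds for 5 hr at 37 C and 5% CO2.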

[5] = qHTS assay to identify small molecule antagonists of the retinoid-related orphan receptor gamma (ROR-gamma) signaling pathway - cell viability counter screen (AID 1159520); settings: Tet-on RORgamma CHO cells viability, ATP luminescence, 16 h; series mostly up to 92.4 µM; also: nearly all actives have a fitted effect of over 50% in size
Summary of the method: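 Tet-on ROR gamma CHO cells (1,000/well) were plated 4 hr, given compounds in DMSO for 2 hr at 37 C, then induced with 1 uM final doxycycline for 16 hr. Viability was read as ATP by CellTiter-Glo luminescence after 30 min.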

[6] = molecular target: Nuclear receptor ROR-gamma (Homo sapiens) (UniProt P51449); test: qHTS assay to identify small molecule antagonists of the retinoid-related orphan receptor gamma (ROR-gamma) signaling pathway (AID 1159521;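 also: CHO cells with doxycycline inducible ROR-gamma driving an RORE luciferase reporter; top concentration of the series differs between compounds; nearly all actives have a fitted effect of over 50% in size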); settings: Tet-on RORgamma CHO cells, RORE-luciferase, 16 h; series mostly up to 92.4 µM
Summary of the method: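 Decreased RORE-driven luciferase luminescence indicates antagonism. Tet-on RORγ CHO cells received compound, then 1 uM final doxycycline 2 h later; signal read after 16 h incubation.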

[7] = qHTS assay to identify small molecule agonists of the AP-1 signaling pathway - cell viability counter screen (AID 1159525; calls by dose curve; also: nearly all actives have a fitted effect of over 55% in size); settings: ME-180 AP-1-bla cells viability, ATP luminescence, 5 h; series mostly up to 76.8 µM
Summary of the method: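 Each titration point was normalised to DMSO and tetra n-octyl ammonium bromide controls. The read was Cell Titer Glo luminescence after 30 min at RT, following 5 h compound exposure of ME-180 AP-1-bla cells at 37 °C.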

[8] = qHTS assay to identify small molecule agonists of the AP-1 signaling pathway (AID 1159526; calls by dose curve); settings: ME-180 (cervical carcinoma) AP-1-bla reporter, beta-lactamase FRET ratio, 5 h; series mostly up to 76.8 µM
[9] = molecular target: Retinoic acid receptor RXR-alpha (Homo sapiens) (UniProt P19793); test: qHTS assay to identify small molecule agonists of the RXR signaling pathway (AID 1159527; calls by dose curve; also: nearly all actives have a fitted effect of over 35% in size); settings: HEK293T RXRa-UAS-bla, beta-lactamase ratio, 16 h; series mostly up to 76.8 µM
Retinoic acid receptor RXR-alpha (Homo sapiens), sequence (P19793 whole entry, looked up): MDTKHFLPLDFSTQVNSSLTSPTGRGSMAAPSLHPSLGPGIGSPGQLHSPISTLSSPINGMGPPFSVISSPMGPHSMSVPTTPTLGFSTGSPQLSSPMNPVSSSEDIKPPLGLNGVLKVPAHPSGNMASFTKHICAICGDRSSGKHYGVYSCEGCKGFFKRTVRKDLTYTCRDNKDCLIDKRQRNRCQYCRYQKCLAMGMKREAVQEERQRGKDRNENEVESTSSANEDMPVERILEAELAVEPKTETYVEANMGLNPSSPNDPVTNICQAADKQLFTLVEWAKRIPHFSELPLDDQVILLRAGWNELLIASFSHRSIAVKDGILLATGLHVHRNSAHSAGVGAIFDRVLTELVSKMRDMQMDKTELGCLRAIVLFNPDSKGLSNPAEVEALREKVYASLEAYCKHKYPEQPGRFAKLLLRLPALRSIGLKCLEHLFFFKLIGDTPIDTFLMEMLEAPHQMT
Summary of the method: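 16 hr incubation of compound-treated RXR-alpha-UAS-bla HEK 293T cells (2% charcoal-stripped FBS, 37 C) preceded a 2 hr room-temperature LiveBLAzer FRET substrate step and blue/green fluorescence measurement.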

[10] = qHTS assay to identify small molecule agonists of the RXR signaling pathway - cell viability counter screen (AID 1159529); settings: RXR-alpha-bla HEK293T viability, CellTiter-Glo, 16 h; series mostly up to 76.8 µM;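 also: HEK 293T cells carrying an RXR-alpha UAS beta-lactamase reporter; nearly all actives have a fitted effect of over 50% in size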
Summary of the method: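 In this parallel viability measure, GeneBLAzer RXR-alpha HEK 293T cells (2% charcoal-stripped FBS) were given a 5 hr preincubation, treated with compounds 16 hr at 37 C, and read by CellTiter-Glo luminescence.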

[11] = qHTS assay to identify small molecule antagonists of the retinoid acid receptor (RAR) signaling pathway - cell viability counter screen (AID 1159551); settings: C3RL4 cells viability, ATP luminescence (CellTiter-Glo), 6 h; series mostly up to 92.4 µM; also: nearly all actives have a fitted effect of over 35% in size
Summary of the method: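 ATP-based viability, C3RL4 cells, 6 h at 37 C with 1 uM final retinol co-added after compound; luminescence read 30 min post CellTiter-Glo, RT.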

[12] = qHTS assay to identify small molecule antagonists of the estrogen related receptor (ERR) signaling pathway from Tox21 library - cell viability counter screen (AID 1224834); settings: ERR reporter cells viability, CellTiter-Fluor, 17.5 h; series mostly up to 92.4 µM; also: nearly all actives have a fitted effect of over 30% in size
Summary of the method: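 Compounds in DMSO were pinned onto ERR cells that had been incubated for 6 h, and the plates were held at 37 C for 17.5 h. CellTiter-Fluor reagent was then added and fluorescence was measured after 30 min.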

[13] = qHTS assay to identify small molecule antagonists of the retinoic acid receptor (RAR) signaling pathway (AID 1159552; also: nearly all actives have a fitted effect of over 50% in size); settings: C3RL4 RARE luciferase reporter, retinol-stimulated, 6 h; series mostly up to 92.4 µM
Summary of the method: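 C3RL4 RARE-luc cells, overnight plating; retinol 1 uM final added right after compound; 6 hr 37 C; luciferase read at 30 min RT.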

[14] = qHTS assay to identify small molecule agonists of the retinoic acid receptor (RAR) signaling pathway (AID 1159553); settings: C3RL4 RARE luciferase reporter, agonist, 6 h; series mostly up to 73.3 µM; also: potency is read from the fitted curve at half-maximal effect
Summary of the method: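 Quantitative high-throughput format: the Tox21 10K library was tested on C3RL4 RARE-luciferase cells for 6 hr at 37 C and 5% CO2, with luminescence measured after a 30 min room-temperature reagent step.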

[15] = qHTS assay to identify small molecule antagonists of the estrogen related receptor (ERR) signaling pathway (AID 1224819); settings: ERR reporter cell line, luciferase inhibition; series mostly up to 46.1 µM
Summary of the method: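 ERR reporter cell line (NTP) plated at 2,000 cells/well, settled 6 h at 37C/5% CO2, then exposed to LOPAC compounds for 18 h at 37C. One-Glo luciferase luminescence read after 30 min at room temperature.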

[16] = qHTS assay to identify small molecule agonists of the estrogen related receptor (ERR) signaling pathway (AID 1224820); settings: ERR reporter cell line, luciferase agonist mode; series mostly up to 46.1 µM
Summary of the method: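 Luminescence readout (One-Glo, 30 min RT) from NTP-supplied ERR cell line exposed to compounds for 18 h at 37 C. Cells seeded 2,000 per well and pre-incubated 6 h before pin-tool compound transfer.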

[17] = system: estrogen-related receptor alpha (ERRalpha) with PGC-1alpha coactivator, human; test: qHTS assay to identify small molecule antagonists of the estrogen related receptor signaling pathway with the pleiotropic PPARgamma coactivator (PGC) (AID 1224821; calls by dose curve); settings: ERR/PGC reporter cell line, luciferase, antagonist mode; series mostly up to 46.1 µM
Summary of the method: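 PGC/ERR reporter cells; 6 h pre-incubation 37 C/5% CO2; pin-tool compound in DMSO, 18 h 37 C; One-Glo added, 30 min RT; luminescence read. qHTS antagonist mode.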

[18] = qHTS assay to identify small molecule antagonists of the estrogen related receptor signaling pathway with the pleiotropic PPARgamma coactivator (PGC) cell viability counter screen (AID 1224822;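 also: viability read after 17.5 h compound exposure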); settings: ERR/PGC reporter cell line viability counter screen; series mostly up to 46.1 µM
Summary of the method: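 Cytotoxicity in the PGC/ERR cell line is assessed with CellTiter-Fluor, read as fluorescence intensity 30 min after reagent addition, following 17.5 h compound treatment at 37 C.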

[19] = qHTS assay to identify small molecule agonists of the estrogen related receptor signaling pathway with the pleiotropic PPARgamma coactivator (PGC) (AID 1224823); settings: ERR/PGC reporter cell line, luciferase agonist mode; series mostly up to 46.1 µM
Summary of the method: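 Luminescence readout (One-Glo, 30 min RT) from PGC/ERR cell line treated 18 h at 37 C with pin-tool-delivered DMSO compound solutions; cells plated 6 h before dosing. Quantitative HTS format.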

Measured: Potency

CC1CCCO1 (centres undefined)
inactive: [1] | [2] | [3] | [4] | [5] | [6] | [7] | [8] | [9] | [10] | [11] | [12]

CCCCCCC(O)CCOC(C)=O (centres undefined)
inactive: [1] | [2] | [3] | [4] | [5] | [6] | [7] | [8] | [9] | [10] | [11] | [12]

Cc1cccc2sc(N)nc12
inactive: [1] | [2] | [3] | [4] | [5] | [6] | [7] | [8] | [9] | [10] | [13] | [12]

CCC(CO)(CO)CO
inactive: [1] | [2] | [3] | [4] | [5] | [6] | [7] | [8] | [9] | [10] | [13] | [14] | [12]

CNC1CCCN(c2c(F)cc3c(=O)c(C(=O)O)cn(C4CC4)c3c2OC)C1 (centres undefined)
inactive: [1] | [2] | [3] | [4] | [5] | [6] | [7] | [8] | [9] | [10] | [11] | [14] | [12]

CN=C(N)NC(=O)Nc1c(C)cccc1C
inactive: [1] | [2] | [3] | [4] | [5] | [6] | [7] | [8] | [9] | [10] | [11] | [12]

CC(C)CC(O)CC(C)C
inactive: [1] | [2] | [3] | [4] | [5] | [6] | [7] | [8] | [9] | [11] | [13] | [14] | [12]

O=C(Nc1ccc(C(=O)O)c(O)c1)c1ccccc1
inactive: [1] | [2] | [3] | [4] | [5] | [6] | [7] | [8] | [9] | [10] | [12]

O=C(CCS)OCC(COC(=O)CCS)(COC(=O)CCS)COC(=O)CCS
active: [4] 8.71 µM
inactive: [1] | [2] | [3] | [5] | [6] | [7] | [8] | [9] | [12]

CC(=O)OC(C)C[N+](C)(C)C (centres undefined)
inactive: [1] | [2] | [3] | [4] | [5] | [6] | [7] | [9] | [10] | [11] | [14] | [15] | [16] | [17] | [18] | [19] | [12]

CCN(CC)CCNC(=O)c1cc(Cl)c(N)cc1OC
inactive: [1] | [2] | [3] | [4] | [5] | [6] | [7] | [8] | [10] | [11] | [18] | [12]

Oc1ccc2c(c1)Cc1ccccc1-2
inactive: [1] | [2] | [3] | [4] | [5] | [6] | [7] | [8] | [10] | [13] | [12]
active: [14] 13.7 µM
